Compound activity (PubChem)
tim10-1 inh – growth inhibitors of tim10-1 mutant yeast, primary screen, luminescence, uHTS | S. cerevisiae tim10-1 ts strain growth, BacTiter-Glo, 24 h | inhibition, % at 20 µM | 330,000 compounds, 2.2% hits;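 active = inhibition of at least 40%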;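 note: mutant grown at 25 °C; 0% = DMSO wells with yeast and 100% = wells holding no yeast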
PfHsp90 yeast 2 – growth inhibition of PfHsp90-expressing yeast, primary screen, antimalarial PfHsp90 inhibitor project, S. cerevisiae, BacTiter-Glo luminescence, single point, set 2; 310,000 compounds, 0.32% hits; BacTiter-Glo ATP, 48 h; yeast lacking PDR1 and PDR3 efflux regulators; inhibition, % at 9.4 µM;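 active = every replicate shows inhibition above about 80%, whatever the replicate mean, limit read from the data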;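 note: 0% = DMSO neutral controls and 100% = 20 µM radicicol positive controls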
NLRP3 yeast inh – NALP3 inflammasome inhibitors in reconstituted yeast, primary screen, luminescence, uHTS; 330,000 compounds, 0.39% hits; Yeast reconstituted NLRP3/ASC/caspase-1, beta-gal luminescence, 24 h; inhibition, % at 10 µM;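 active = inhibition of 50% or more; inactive = inhibition below 50%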;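 note: plate controls were induced DMSO wells for no effect and uninduced yeast grown without galactose for full effect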
TIM10 inh – growth inhibitors of isogenic TIM10 control yeast, primary screen, counter-screen for tim10-1 yeast inhibitor project, luminescence, uHTS; inhibition, % at 10 µM; 330,000 compounds, 1.4% hits; S. cerevisiae TIM10 strain growth, BacTiter-Glo luminescence, 24 h;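 active = inhibition of 40% or more at the single tested concentration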;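 note: wild-type TIM10 isogenic control strain grown at permissive 25 °C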
tim23-1 inh – growth inhibitors of tim23-1 mutant yeast, primary screen, luminescence, uHTS. S. cerevisiae tim23-1 growth, BacTiter-Glo luminescence, 24 h. 330,000 compounds, 1.3% hits. inhibition, % at 20 µM;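 active = growth inhibition of the mutant yeast at or above 50%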;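 note: temperature-sensitive mutant grown at 25 °C; plate controls were DMSO-treated mutant yeast for no effect and medium wells lacking yeast for full effect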
tim10-1 conf – growth inhibitors of tim10-1 mutant yeast, confirmation, single concentration, luminescence, S. cerevisiae; 7,400 compounds, 56% hits; AID 463213, 2010; shares compounds with tim10-1 inh; S. cerevisiae tim10-1 ts strain growth, BacTiter-Glo, 24 h; inhibition, % at 20 µM;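 active = inhibition of yeast growth at or above a set limit in either of two repeat tests at 20 µM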;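 note: tim10-1 mutant grown at permissive 25 °C to find synthetic lethal compounds; 0% = DMSO yeast wells and 100% = medium wells without yeast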
tim10 confirm – growth inhibitors of wild-type TIM10 yeast, confirmation, counter-screen for tim10-1 synthetic lethality project, single concentration, luminescence, S. cerevisiae. shares compounds with TIM10 inh. S. cerevisiae tim10 strain growth, BacTiter-Glo luminescence, 24 h. inhibition, % at 10 µM. 4,600 compounds, 63% hits;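 active = inhibition of yeast growth at or above a set limit in either of two replicates at 10 µM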;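 note: this counterscreen used the strain with wild-type TIM10; 0% = yeast with DMSO and 100% = medium wells lacking yeast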
tim23-1 conf – tim23-1 mutant yeast growth inhibitors, confirmation, luminescence, single concentration; inhibition, % at 20 µM; 4,400 compounds, 83% hits; S. cerevisiae tim23-1 growth, BacTiter-Glo luminescence, 24 h; shares compounds with tim23-1 inh;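 active = inhibition above about 39% in either of two replicate wells at 20 µM, limit read from the data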;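 note: temperature-sensitive tim23-1 mutant grown at 25 °C; 0% = DMSO wells with yeast and 100% = medium wells without yeast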
* marks the source's active call; other numbers are inactive results; / = no result shown. Sampled rows, rich in hits. Any-hit rate of the full collection: about 3.7%.

SMILES	tim10-1 inh	PfHsp90 yeast 2	NLRP3 yeast inh	TIM10 inh	tim23-1 inh	tim10-1 conf	tim10 confirm	tim23-1 conf
CCN1N=C(c2ccccc2)Cn2c1nc1ccccc12	43*	-78	13	28	52*	44*	/	46*
COc1cccc(/C=N/NC(=O)NC23CC4CC(CC(C4)C2)C3)c1O	52*	/	39	42*	52*	17	39*	47*
O=c1c2c3c(sc2ncn1/N=C/c1ccncc1)CCCC3	61*	10	23	43*	66*	62*	50*	27
Cc1cc(C(=O)N2CCN(S(=O)(=O)c3ccc(F)c(Cl)c3)CC2)c(C)o1	9	-14	16	6	13	/	/	/
CC(C)OP(=O)(OC(C)C)C1(NS(=O)(=O)c2ccc(Cl)cc2)C=C(Cl)C(=O)C(Cl)=C1	16	-7	8	13	15	/	/	/
CN(C)CCCN(C(=O)c1ccc2c(c1)CCCC2)c1nc2ccc(F)cc2s1	32	32	41	17	22	/	/	/
CCN(CC)C1CC(=O)N(c2cccc(C)c2)C1=O (centres undefined)	59*	/	22	30	54*	56*	/	66*
CCCCN1CC[C@@H]2C=CC[C@H](C(=O)OC)[C@@H]2C1=O	-2	-9	/	6	28	/	/	/
CCCC(=O)Nn1cnc2c(c1=O)C1(CCCCC1)Cc1ccccc1-2	41*	-8	-7	52*	53*	44*	40*	52*
O=c1oc2ccccc2nc1/C=C(O)/C=C\c1ccccc1	58*	/	14	45*	39	46*	44*	/
CCN1CCN(C(=O)CCc2ccc(S(=O)(=O)NCCc3ccccc3)cc2)CC1	-7	18	11	-8	-2	/	/	/
COc1cc(SC)ccc1C(=O)N1CCN(Cc2ccc3c(c2)OCO3)CC1	8	27	20	-3	16	/	/	/
CC(C)(C)c1ccc(/C=C(\C#N)C(=O)NC2CC2)cc1	51*	/	35	58*	85*	78*	65*	51*
NNc1nc(-c2ccccc2Cl)nc2sc3c(c12)CCCC3	58*	-5	13	30	63*	20	/	55*
CCN1/C(=C/C=C/c2sc3ccccc3[n+]2CC)Sc2ccccc21	77*	20	43	83*	85*	77*	76*	85*
NNc1nc(-c2ccccc2)c2cc(Cl)ccc2n1	54*	9	13	48*	63*	32*	24	52*
N#C/C(=C\c1ccc(F)c(F)c1)C(=O)NC1CCCCC1	52*	-2	3	65*	68*	65*	78*	59*
O=C(Nc1ccc(Nc2ccccc2)cc1)c1ccc(Cl)c([N+](=O)[O-])c1	46*	8	24	23	73*	28	/	57*
CCOC(=O)[C@@H]1[C@H]2COc3ccccc3[C@@H]2N2C(=O)N(c3ccc(Br)cc3)C(=O)[C@]12C	-2	7	17	9	35	/	/	/
O=[N+]([O-])c1ccc(Sc2ncccn2)c([N+](=O)[O-])c1	42*	-38	12	37	53*	50*	/	40*
CCOC(=O)c1nnc(-c2cccs2)nc1Oc1ccccc1C(=O)OC	41*	9	19	49*	51*	27	35*	50*
Nc1cc(OC(=O)c2ccc(F)cc2)nn1S(=O)(=O)c1ccccc1	26	2	7	39	37	/	/	/
CCN(CC)S(=O)(=O)c1ccc(NC(=O)CSc2nnc(-c3cccc(OC)c3)n2C)cc1	10	15	15	4	-10	/	/	/
Clc1cccc(/C(Cc2nc3ccccc3[nH]2)=N\Nc2ccccc2)c1	46*	8	4	65*	59*	30	5	22
Cc1ccc(N=Cc2cc(Br)cc(Cl)c2O)cc1	51*	-61	23	33	77*	17	/	78*
SMILES	tim10-1 inh	PfHsp90 yeast 2	NLRP3 yeast inh	TIM10 inh	tim23-1 inh	tim10-1 conf	tim10 confirm	tim23-1 conf
CCNC(=O)c1ccc2c(c1)C1C3CCC(C3)C1C(c1ccccc1)N2 (centres undefined)	59*	-13	7	41*	63*	55*	43*	65*
NS(=O)(=O)c1ccc(CCNC(c2ccccc2)c2ccccc2)cc1	13	2	1	21	4	/	/	/
Oc1ccc2ccccc2c1C1Nc2cccc3cccc(c23)N1	57*	-9	34	50*	50*	58*	44*	69*
NNC(=O)/C(=N/Nc1ccccc1)S(=O)(=O)c1ccc(Cl)cc1	56*	-3	15	17	69*	49*	/	59*
O=C(Nc1ccc(S(=O)(=O)N2CCCCC2c2cccnc2)cc1)c1ccccc1F (centres undefined)	52*	-3	27	59*	12	47*	43*	/
CCOC(=O)N/N=C/c1c(C)nn(-c2cccc(C(F)(F)F)c2)c1Cl	47*	-68	20	24	58*	36*	/	60*
COc1cc(OC)cc(-c2nc3ccccc3c(=O)n2OC(=O)c2ccc(Br)cc2)c1	49*	1	18	61*	58*	38*	35*	72*
O=C(Nc1ccccc1C(=O)NC1CC1)c1ccc([N+](=O)[O-])o1	48*	9	10	40	64*	34*	/	66*
Cc1sc2ncnc(N3CCC(C(=O)NNC(=O)COc4ccc(Cl)cc4)CC3)c2c1C	/	-11	/	/	/	/	/	/
COc1ccc(CC(=O)Oc2ccc(F)c(F)c2)cc1S(=O)(=O)N1CCOCC1	-2	/	3	-9	7	/	/	/
Cc1nn(-c2ccccc2)c(C)c1NC(=O)COc1cc(F)ccc1[N+](=O)[O-]	15	1	13	-10	7	/	/	/
CCc1ccc(/C(C)=N/Nc2cc(Cl)nc(C)n2)cc1	26	-28	15	22	15	/	/	/
